Measurements as given in PubChem BioAssay (NCATS).
Unmarked numbers belong to inactive results. The source made the active and inactive calls. The call rests on the fitted dose curve; in most records, active means well fitted inhibition curve with a large enough effect; inconclusive means small, poorly fitted or top-dose-only effect; inactive means flat fitted curve, though single readings scatter.
On the % scale 0 is the no-effect control and ±100 the full control effect; potency means the concentration at half of the fitted maximal effect.

The molecules below were run against Flap endonuclease 1 (Homo sapiens) (UniProt P39748) (assay: qHTS Validation Assay for the Inhibitors of Human Flap endonuclease 1 (FEN1) (AID 488816)). Settings: FEN1 nuclease activity, fluorogenic DNA substrate; series mostly up to 57.1 µM; activity, negative = inhibition: at the top concentration.
Sequence of Flap endonuclease 1 (Homo sapiens) (P39748 whole entry, looked up, the tested form may be a part): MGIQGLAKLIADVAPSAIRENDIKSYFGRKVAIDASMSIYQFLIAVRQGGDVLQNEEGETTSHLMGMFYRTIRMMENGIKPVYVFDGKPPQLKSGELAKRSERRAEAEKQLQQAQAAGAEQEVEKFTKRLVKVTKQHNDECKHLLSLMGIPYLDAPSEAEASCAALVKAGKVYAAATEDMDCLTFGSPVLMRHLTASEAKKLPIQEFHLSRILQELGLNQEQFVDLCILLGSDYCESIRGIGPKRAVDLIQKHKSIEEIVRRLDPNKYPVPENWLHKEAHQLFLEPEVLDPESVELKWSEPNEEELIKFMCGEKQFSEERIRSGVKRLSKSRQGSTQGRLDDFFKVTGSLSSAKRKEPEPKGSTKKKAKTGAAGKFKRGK
Text: The major human flap endonuclease FEN1 is an efficient structure-specific enzyme that recognizes and cleaves a 5'-unannealed DNA flap. It belongs to the RAD2 family nucleases, which are involved in DNA metabolism and are highly conserved in prokaryotes and eukaryotes. FEN1 is a key enzyme in DNA replication, repair and maintenance of genomic stability. 5'-flap removal by FEN1 is critical for Okazaki fragment processing during lagging strand DNA synthesis, long-patch base excision repair (LP BER), and regulating or facilitating recombination events. […] Deletion of the yeast FEN1 gene, i.e. rad27, results in an increased frequency of short DNA (3-32 bp) repeats, micro- and mini-satellite formation, trinucleotide repeat expansion, spontaneous recombination events, and a severe growth defect in association with cell cycle arrest in late S/G2 phase. […] Cells from fen1-/- blastocysts show increased apoptotic cell death after ionizing radiation treatment, and chicken cells lacking the fen1 gene are hypersensitive to DNA alkylating agents, e.g. methylmethane sulfonate (MMS) and N-methyl-N'-nitro-N-nitrosoguanidine (MNNG), as well as hydrogen peroxide.
FEN1 is found to be increased in many human cancers, including lung, brain cancer, gastric cancer, prostate cancer, pancreatic cancer and breast cancer. […] In particular, elevation of FEN1 in hormone refractory human prostate cancer cells correlates with resistant to various anticancer agents including ionizing radiation, doxorubicin, paclitaxel and vinblastine.
Three uL of reagents (buffer in column 3 and 4 as negative control and 10 nM FEN1 in columns 1, 2, and 5-48) were dispensed into 1,536-well black solid-bottomed plate. Compounds (23 nL) were transferred via Kalypsys pin tool equipped with 1536-pin array (10 nL slotted pins, V&P Scientific, San Diego, CA). The plates were then incubated for 15 min at room temperature, and 1 uL substrate (50 nM final concentration) were added to start the reaction read twice at 0 min read and 15 min on ViewLux reader. Throughout the screen, reagent bottle and all liquid lines were chilled and made light-tight to minimize reagent degradation. All screening operations were performed on a fully integrated robotic system (Kalypsys, San Diego, CA) containing one RX-130 and two RX-90 anthropomorphic robotic arms (Staubli, Duncan, SC). Library plates were screened starting from the lowest and proceeding to the highest concentration, and a "double-dipping" step of the highest concentration was required to access higher concentrations of compounds. Vehicle-only plates, with DMSO being pin-transferred to the entire column 5-48 compound area, were inserted uniformly at the beginning and the end of each library in order to monitor for and record any shifts in the background, which can be affected by reagent dispensers or loss in enzyme activity overtime. Screening data was corrected, normalized, and concentration-effect relationships were derived by using publicly-available curve fitting algorithms developed in-house (http://ncgc.nih.gov/pub/openhts). A four parameter Hill equation was fitted to the concentration-response data by minimizing the residual error between the modeled and observed responses.
For `C=CC(=O)c1ccc(CCCCCC)cc1`, the “activity, negative = inhibition” value was -2.12%.
`O=[N+]([O-])c1ccc(CSc2ncnc3c2ncn3[C@@H]2O[C@H](CO)[C@@H](O)[C@H]2O)cc1` was tested, and the “activity, negative = inhibition” value was -0.986%.
In the case of `O=C(O)CC[C@@H](C(=O)O)N1C(=O)c2ccccc2C1=O`, the “activity, negative = inhibition” value is reported as 2.99%.
For `Cn1cc(C2=C(c3ccc(Cl)cc3Cl)C(=O)NC2=O)c2ccccc21`, the “activity, negative = inhibition” value was 0.497%.
For `S=C(S)OC1CC2CC1C1CCCC21` (stereo not given), the “activity, negative = inhibition” value was -5.06%.
With `N=c1ccn2c(n1)O[C@H]1[C@H](O)[C@@H](CO)O[C@H]12` the “activity, negative = inhibition” value was -0.81%.
In the case of `C=CC(C)=C[C@@]1(C)SC(=O)C(C)=C1O`, the “activity, negative = inhibition” value is reported as -7.47%.
`Nc1nc(Cl)nc2c1ncn2[C@@H]1O[C@H](COP(=O)(O)OP(=O)(O)OP(=O)(O)O)[C@@H](O)[C@H]1O` was tested, and the “activity, negative = inhibition” value was -0.116%.
`CC1(C)CCC=[N+]1[O-]` was tested, and the “activity, negative = inhibition” value was -7.38%.
`Oc1ccc(C2CNCc3sccc32)cc1O` (stereo not given) was tested, and the “activity, negative = inhibition” value was -6.57%.
In the case of `NC(N)=NC(=O)c1nc(Cl)c(N2CCCCCC2)nc1N`, the “activity, negative = inhibition” value is reported as -12.4%.
With `CSc1nc(N)c2ncn([C@@H]3O[C@H](COP(=O)(O)OP(=O)(O)OP(=O)(O)O)[C@@H](O)[C@H]3O)c2n1` the “activity, negative = inhibition” value was -6.67%.
In the case of `CCCCCCCCCCCCCCCC(=O)NCC(COP(=O)([O-])OCC[N+](C)(C)C)OCC` (stereo not given), the “activity, negative = inhibition” value is reported as 0.866%.
For `Clc1ccc(N2CCN(Cc3c[nH]c4ncccc34)CC2)cc1`, the “activity, negative = inhibition” value was -28%.
In the case of `N#C/C(=C\c1ccc(O)c(O)c1)C(=O)NCCCc1ccccc1`, the “activity, negative = inhibition” value is reported as -9.96%.
With `c1ccc(-c2ccccn2)nc1` the “activity, negative = inhibition” value was 1.87%.
`CCCCCC(O)c1cccc(OCc2ccc3ccccc3n2)c1` (stereo not given) was tested, and the “activity, negative = inhibition” value was -14.2%.
In the case of `CN1C2CCC1CC(OC(=O)C(O)c1ccccc1)C2` (stereo not given), the “activity, negative = inhibition” value is reported as -0.0986%.
For `Cc1ccc(S(=O)(=O)/C=C/C#N)cc1`, the “activity, negative = inhibition” value was -5.72%.
With `COc1ccccc1N1CCN(CCCCNS(=O)(=O)c2cccc3c(N(C)C)cccc23)CC1` the “activity, negative = inhibition” value was -10.1%.
`C[N+](C)(C)CCOP(=O)(O)OP(=O)([O-])OC[C@H]1O[C@@H](n2ccc(N)nc2=O)[C@H](O)[C@@H]1O` was tested, and the “activity, negative = inhibition” value was -1.34%.
For `OCC1O[C@H]([S-])[C@H](O)[C@@H](O)[C@@H]1O.[Au+]` (stereo not given in full), the Potency was 1500 nM (active).
`CCCCCCCCc1ccc(-c2ccc(C(=O)O)cc2)cc1` was tested, and the “activity, negative = inhibition” value was -3.73%.
For `CCCn1c(=O)c2[nH]c(-c3ccc(OCC(=O)NCCN)cc3)nc2n(CCC)c1=O`, the “activity, negative = inhibition” value was -8.29%.
In the case of `CN(C)c1nc(N)c(C(=O)N=C(N)N)nc1Cl`, the “activity, negative = inhibition” value is reported as -18%.
With `CCCCC/C=C\CC(O)/C=C/c1cccc(CC(O)CCCCO)n1` (stereo not given) the “activity, negative = inhibition” value was -3.39%.
In the case of `NC[C@@H]1O[C@H](C23CC4CC(CC(C4)C2)C3)Cc2c1ccc(O)c2O`, the “activity, negative = inhibition” value is reported as -11.7%.
For `Nc1ncnc2c1ncn2[C@@H]1O[C@H](COP(=O)(O)CP(=O)(O)OP(=O)(O)O)[C@@H](O)[C@H]1O`, the “activity, negative = inhibition” value was -3.6%.
For `Fc1cccc(/C=N/N=C/c2cccc(F)c2)c1`, the “activity, negative = inhibition” value was -5.84%.
In the case of `CC1CN(S(=O)(=O)c2cccc3cnccc23)CCN1` (stereo not given), the “activity, negative = inhibition” value is reported as -1.05%.
With `CC(=O)N[C@H](C(=O)O)C(C)(C)SN=O` the “activity, negative = inhibition” value was -4.04%.
With `CCCCCCCCCCCCCCCCCC(=O)OC(CC(=O)O)C[N+](C)(C)C` (stereo not given) the “activity, negative = inhibition” value was -5.59%.
For `CN(C)c1nc2c(Br)c(Br)c(Br)c(Br)c2[nH]1`, the “activity, negative = inhibition” value was -12.9%.
In the case of `CC(COc1ccc(/C=C/c2ccccc2)cc1)[N+](C)(C)C` (stereo not given), the “activity, negative = inhibition” value is reported as -7.71%.
`OC[C@H]1O[C@@H](n2cnc3c(Nc4ccccc4)ncnc32)[C@H](O)[C@@H]1O` was tested, and the “activity, negative = inhibition” value was -1.11%.
`O=C1O/C(=C/Br)CCC1c1cccc2ccccc12` (stereo not given) was tested, and the “activity, negative = inhibition” value was -10.8%.
In the case of `COc1cccc(OC)c1OCCNCC1COc2ccccc2O1` (stereo not given), the “activity, negative = inhibition” value is reported as -6.28%.
For `Nc1nc(SCc2ccc([N+](=O)[O-])cc2)c2ncn([C@@H]3O[C@H](CO)[C@@H](O)[C@H]3O)c2n1`, the “activity, negative = inhibition” value was -1.81%.
For `NS(=O)(=O)C#Cc1ccccc1`, the “activity, negative = inhibition” value was -3.01%.
In the case of `CC(C)(C)c1ccc(S(=O)(=O)/C=C/C#N)cc1`, the “activity, negative = inhibition” value is reported as -4.49%.
